Among the test systems are NCI-H23 lung; NCI-H226 lung; NCI-H322M lung; HOP-62 NSCLC; NCI-H460 lung; HOP-92 NSCLC; NCI-H522 lung; A549/ATCC NSCLC; 786-0 renal; COLO 205 colon; DU-145 prostate; K-562 leukemia; MALME-3M melanoma; MDA-MB-231 breast; RXF 393 renal; SF-268 CNS; SF-295 CNS; SF-539 CNS; UACC-257 melanoma; M14 melanoma.
What all share (experiment): NCI-60 one-dose screen, 48 h (100 = growth as untreated, 0 = no growth, -100 = all killed)
What all share (details): 10 µM unless noted

Drawing on PubChem BioAssay (NCI), this text covers growth for seven compounds.

This is part of a sample that, as a whole, favours compounds with a hit. Of some 83,000 tested, about 20% had one in any assay.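 The test compound was applied at a single concentration to cells in 96-well plates for 48 hours, and percent growth was recorded.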 Values without a mark were called inactive. Active and inactive are the calls of the source. Rule for the calls: active = growth percent below 10; inactive = the rest.

In the case of `COc1ccc(NC(=O)CSc2nc(C)c(C(C)=O)n2-c2ccc(Cl)cc2)cc1`, the growth in the test with NCI-H23 lung was 90.6%; in the test on NCI-H226 lung, 86.6%; in the test with NCI-H322M lung it was 100%; in the test with HOP-62 NSCLC, 88.5%; in the test on NCI-H460 lung it was 102%; in the test with HOP-92 NSCLC, 106%. The growth in the test on NCI-H522 lung was 78.1%; with A549/ATCC NSCLC it was 97.1%; in the test with 786-0 renal, 106%; with COLO 205 colon, 102%; in the test with DU-145 prostate, 116%; in the test on K-562 leukemia, 109%. The growth in the test on MALME-3M melanoma was 96%; with MDA-MB-231 breast, 59.7%; in the test on RXF 393 renal, 94.5%; in the test with SF-268 CNS, 102%; with SF-295 CNS it was 93.3%; in the test with SF-539 CNS it was 96.2%. In addition, the growth is 101% in the test with UACC-257 melanoma and 97% in the test with M14 melanoma.
`COc1cccc(/C=C/C(=O)c2c(C)nc3ccccc3c2/C=C/c2ccc(C)cc2)c1OC`: the growth in the test on NCI-H23 lung is 49.7%; in the test with NCI-H226 lung it was 62.8%; in the test on NCI-H322M lung, 82.1%; in the test on HOP-62 NSCLC, 70%; in the test on NCI-H460 lung it was 26.1%; with HOP-92 NSCLC, 76.4%. Besides, the growth is 50.5% with NCI-H522 lung; 94.3% in the test with A549/ATCC NSCLC; 74.5% with 786-0 renal; 80.6% in the test with COLO 205 colon; 52.3% in the test with DU-145 prostate; 17.3% in the test on K-562 leukemia. Further, the growth in the test with MALME-3M melanoma is 79.1%; in the test with MDA-MB-231 breast, 63.8%; with RXF 393 renal, 53.8%; with SF-268 CNS it was 70.3%; in the test on SF-295 CNS, 65.7%; with SF-539 CNS, 72.8%. In addition, the growth was 67.5% in the test on UACC-257 melanoma and 73.7% in the test with M14 melanoma.
Consider `CC1=C([Se]CC(OC(=O)[C@@H](CO)NC(=O)OC(C)(C)C)C(=O)NC(C)(C)C)C(=O)c2ccccc2C1=O` (stereo not given in full), for which the growth in the test on NCI-H23 lung was -74.5% (active); in the test with NCI-H226 lung, -98.5% (active); in the test on NCI-H322M lung, -73.1% (active); in the test on HOP-62 NSCLC, -60.1% (active); with NCI-H460 lung, -61.7% (active); in the test with HOP-92 NSCLC, -68.8% (active). Moreover, the growth in the test on NCI-H522 lung was -92.8% (active); with A549/ATCC NSCLC, -11.5% (active); with 786-0 renal it was -100% (active); in the test with COLO 205 colon, -100% (active); in the test with DU-145 prostate, -71.1% (active); in the test with K-562 leukemia, -37% (active). In addition, the growth in the test on MALME-3M melanoma is -64.9% (active); in the test with MDA-MB-231 breast it was -82.2% (active); in the test with RXF 393 renal, -86.2% (active); in the test with SF-268 CNS, -75.1% (active); in the test on SF-295 CNS it was -37.4% (active); with SF-539 CNS it was -100% (active). Further, the results for the growth with UACC-257 melanoma and with M14 melanoma were -87.1% (active) and -100% (active), respectively.
In the case of `Cc1ccc2nc(C)c(-c3nnc(SCc4ccc(C#N)cc4)o3)n2c1`, the growth in the test with NCI-H23 lung was 85.3%; in the test with NCI-H226 lung, 93.5%; in the test with NCI-H322M lung, 90.7%; in the test on HOP-62 NSCLC, 97.6%; with NCI-H460 lung it was 102%; with HOP-92 NSCLC, 104%. Further, the growth with NCI-H522 lung was 97%; in the test with A549/ATCC NSCLC, 104%; in the test with 786-0 renal it was 72.2%; with COLO 205 colon it was 116%; with DU-145 prostate, 112%; with K-562 leukemia, 38%. Also, the growth was 101% in the test on MALME-3M melanoma; 74.2% in the test on MDA-MB-231 breast; 89.5% in the test on RXF 393 renal; 96.6% in the test on SF-268 CNS; 92.9% in the test on SF-295 CNS; 88.3% with SF-539 CNS. Moreover, the values for the growth with UACC-257 melanoma and in the test with M14 melanoma were 119% and 102%, respectively.
With `Cn1cc2c(c1)-c1nc(Nc3ccccc3)ncc1CC2`, the growth in the test on NCI-H23 lung was 38.3%; in the test on NCI-H226 lung it was 51.7%; in the test on NCI-H322M lung it was 52.9%; with HOP-62 NSCLC, 69.2%; with NCI-H460 lung, 42.5%; in the test on HOP-92 NSCLC it was 70.6%. Also, the growth with NCI-H522 lung is 84.9%; in the test on A549/ATCC NSCLC it was 72%; in the test with 786-0 renal, 87.2%; in the test with COLO 205 colon, 76.7%; in the test with DU-145 prostate, 56.5%; in the test with K-562 leukemia it was 85.2%. For the same compound, the growth with MALME-3M melanoma was 95.3%; with MDA-MB-231 breast, 67.4%; in the test with RXF 393 renal, 62.4%; in the test with SF-268 CNS, 72.2%; with SF-295 CNS, 84.3%; with SF-539 CNS it was 65.6%. For the same compound, the growth with UACC-257 melanoma was 89.7%; with M14 melanoma, 55%.
`CCCCCCCCCOc1c(OC)cc(C2CC(=O)Nc3c2c(C)nn3-c2nc3ccccc3[nH]2)cc1OC` (stereo not given): the growth in the test on NCI-H23 lung is -50% (active); in the test on NCI-H226 lung, -61.6% (active); in the test on NCI-H322M lung, -58.1% (active); in the test with HOP-62 NSCLC it was -32.9% (active); with NCI-H460 lung, -23.4% (active); in the test with HOP-92 NSCLC, -23.4% (active). Besides, the growth in the test with NCI-H522 lung was -65.2% (active); with A549/ATCC NSCLC, -56% (active); in the test with 786-0 renal it was -70.7% (active); in the test on COLO 205 colon it was 3.77% (active); with DU-145 prostate it was 1.94% (active); in the test with K-562 leukemia it was 9.07% (active). Also, the growth in the test on MALME-3M melanoma is -58.3% (active); in the test with MDA-MB-231 breast, -75% (active); in the test with RXF 393 renal, -83.4% (active); with SF-268 CNS, -58.8% (active); in the test on SF-295 CNS, -59.1% (active); with SF-539 CNS, -86.3% (active). Also, the growth in the test with UACC-257 melanoma is 15.5%; in the test with M14 melanoma it was -25.5% (active).
For the compound `Cc1cc(NCc2cc(Nc3ccnc4cc(Cl)ccc34)ccc2F)nc(N2CCSCC2)n1`, the growth in the test on NCI-H23 lung is 26.9%; with NCI-H226 lung, 84.6%; in the test on NCI-H322M lung, 43.2%; in the test on HOP-62 NSCLC, -41.6% (active); with NCI-H460 lung it was 6.39% (active); in the test on HOP-92 NSCLC, 37.7%. For the same compound, the growth with NCI-H522 lung is -23.6% (active); in the test with A549/ATCC NSCLC, 39%; in the test on 786-0 renal, 15.5%; in the test with COLO 205 colon, -38.5% (active); in the test with DU-145 prostate, 23.6%; in the test with K-562 leukemia it was -24.9% (active). Besides, the growth in the test on MALME-3M melanoma was -30.7% (active); in the test with MDA-MB-231 breast, -8.18% (active); in the test on RXF 393 renal it was -5.98% (active); in the test on SF-268 CNS, 38.8%; in the test with SF-295 CNS it was -57.3% (active); in the test with SF-539 CNS, -72.2% (active). The values for the growth in the test on UACC-257 melanoma and with M14 melanoma were 17.6% and -51.6% (active), respectively.
